The source of these data is ChEMBL document CHEMBL3433997, “St. Jude Leishmania screening dataset” (2016).

What all share (assay type): functional
Assay [1] concerns the target Solute carrier family 2, facilitated glucose transporter member 1 (Homo sapiens) (UniProt P11166). In words: ST_JUDE_LEISH: Cytotoxicity at 2uM final concentration against transgenic Leishmania Mexicana promastigotes LmGLUT1 that are glucose transport deficient and complemented with the human glucose transporter GLUT1. Activity is measured by DNA content using SYBR green in vitro.

The target in assay [2] is Hexose transporter 1 (Plasmodium falciparum) (UniProt O97467). In words: ST_JUDE_LEISH: Cytotoxicity at 2uM final concentration against transgenic Leishmania Mexicana promastigotes LmPfHT that are glucose transport deficient and complemented with the Plasmodium falciparum hexose transporter. Activity is measured by DNA content using SYBR green in vitro.
Assay [3] concerns the target Glucose transporter (Leishmania mexicana) (UniProt O61059). The assay can be described thus: ST_JUDE_LEISH: Cytotoxicity at 2uM final concentration against transgenic Leishmania Mexicana promastigotes LmGT2 that are glucose transport deficient and complemented with the L. Mexicana glucose transporter 2. Activity is measured by DNA content using SYBR green in vitro.

“And” between values parts separate entries of the source, which are not always exact repeats. Equal entries are not always repeated.

Solute carrier family 2, facilitated glucose transporter member 1 (Homo sapiens), sequence (P11166 whole entry): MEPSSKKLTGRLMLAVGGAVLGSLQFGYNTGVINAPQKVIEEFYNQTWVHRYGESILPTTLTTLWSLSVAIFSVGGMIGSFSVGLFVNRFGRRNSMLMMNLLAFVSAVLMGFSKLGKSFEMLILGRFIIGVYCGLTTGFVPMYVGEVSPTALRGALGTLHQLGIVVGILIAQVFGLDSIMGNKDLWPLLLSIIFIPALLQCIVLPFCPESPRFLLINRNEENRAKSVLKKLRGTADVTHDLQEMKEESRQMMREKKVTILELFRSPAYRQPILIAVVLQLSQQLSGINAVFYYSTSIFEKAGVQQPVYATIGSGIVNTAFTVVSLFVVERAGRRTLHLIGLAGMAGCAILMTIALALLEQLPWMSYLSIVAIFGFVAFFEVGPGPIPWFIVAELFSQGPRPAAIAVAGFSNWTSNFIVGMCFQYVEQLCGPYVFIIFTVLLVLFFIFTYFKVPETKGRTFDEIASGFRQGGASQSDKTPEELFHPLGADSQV

For the molecule `O=C(/C=C/c1c(Cl)cccc1Cl)NC1CCC(CN2CCC(c3c[nH]c4ccccc34)CC2)CC1` (configuration not stated), the inhibition in assay [1] was 5.03% and 4.85%; in assay [2] it was 12.9% and 2.55%; in assay [3] it was 6.66% and 4.94%.
Consider `COC(=O)c1ccc(CC(C)NCC(O)c2cccc(OCc3ccccc3)c2)cc1` (configuration not stated), for which the inhibition in assay [1] was found to be 7.34%; in assay [2] it was 7.31%; in assay [3], 8.15%.
With `O=C(/C=C/c1ccc(Cl)c(Cl)c1)NC1CCC(CN2CCC(c3c[nH]c4ccc(O)cc34)CC2)CC1` (configuration not stated), the inhibition in assay [1] was 1.43% and 1.97%; in assay [2], 0.14% and 2.98%; in assay [3] it was -2.67% and 3.13%.
As for `CC[C@H]1CN2CC[C@@H]1C[C@H]2[C@H](O)c1cc(N2CCCC(C)(C)C2)nc2ccc(OC)cc12`, the figures for the inhibition in assay [1], in assay [2] and in assay [3] were 0.42%, -0.61% and 0.37%, respectively.
For `CNCCCN(C)C(=O)Oc1c(Br)c(C)nc(C)c1-c1ccc(Oc2ccc(OC(F)(F)F)cc2)cc1` the same measures were -0.18%, -3.25% and -1.27%.
For `Cc1[nH]c2cc(Cl)ccc2c1C1=CCN(CCCCC2(C)C(=O)Nc3c(F)cccc32)CC1` (configuration not stated) the same measures were 1.41%, 0.61% and 0.45%.
For `CC(=O)N(Cc1ccccc1-c1ccc(CNCCc2ccccc2)cc1)C1CCN(Cc2ccccc2)CC1` the same measures were 2.55%, 2.41% and 1.25%.
`OC(CNC1CCCCCCC1)c1ccc(Cl)c(Cl)c1` (configuration not stated): the inhibition was determined as 1.96% in assay [1], 2.06% in assay [2] and 2.43% in assay [3].
For `Cc1csc(-c2ccc3[nH]cc(C4=CCN(C)CC4)c3c2)n1`, the inhibition in assay [1] was determined as 7.46%; in assay [2], 9.43%; in assay [3], 6.12%.
For `O=C(/C=C/c1ccc(Cl)c(Cl)c1)NC1CCC(N2CCC(c3c[nH]c4ccc(O)cc34)CC2)CC1` (configuration not stated) the same measures were 1.81%, 1.52% and 2.5%.
For `COC(=O)/C=C/c1ccc(CC(C)NCC(O)c2cccc(Cl)c2)cc1` (configuration not stated) the same measures were -0.32%, -0.19% and -0.96%.
On to `O=C(NC1CCC(CN2CCC(c3c[nH]c4ccccc34)CC2)CC1)NC12CC3CC(CC(C3)C1)C2` (configuration not stated), for which the inhibition in assay [1] is 3.42%; in assay [2], 3.16%; in assay [3], 1.41%.
For `O=C(O)c1ccc2nc(-c3ccc(-c4ccccc4)cc3)n(C3CCN(Cc4ccc(-c5ncc[nH]5)cc4)CC3)c2c1` the same measures were 9.41%, 8.89% and 8.84%.
`Cc1ccc(CC(C)NCC(O)c2cccc(Br)c2)cc1` (configuration not stated): the inhibition in assay [1] was 1.02%; in assay [2], -0.15%; in assay [3], 1.21%.
For `CCCCCc1cc(O)c2c3c(c(=O)oc2c1)CN(C)CC3` the same measures were 2.93%, 2.18% and 1.87%.
For `CC[C@H]1CN2CC[C@H]1C[C@H]2[C@H](O)c1cc(-c2cccc(C)c2)nc2ccc(OC)cc12` the same measures were 3.99%, 2.64% and 4.03%.
For `CC(Cc1ccc(OCCCCOc2ccccc2)cc1)NCCCN1CCOCC1` (configuration not stated) the same measures were -1.24%, 2.33% and -0.25%.
In the case of `O=C(c1cc(C(=O)NCc2ccc(Cl)cc2)c(=O)n(Cc2ccc(Cl)cc2)c1)c1cc(F)ccc1O`, the inhibition in assay [1] came to 2.53%; in assay [2] it was 1.86%; in assay [3] it was 1.19%.
For `CCCCCc1cc(O)c2c(c1)OC(C)(C)CC2C1=CCN(Cc2ccccc2)CC1` (configuration not stated) the same measures were 2.07%, 2.23% and 2.74%.
For `CCC(C)CN1CCC(N(C)c2cc(NC(=O)c3cccc(C)c3)ccn2)CC1` (configuration not stated) the same measures were -1.69%, 1.14% and -0.14%.
Regarding `Cc1ccc(C[C@@H](C)NC[C@H](O)c2cccc(C(F)(F)F)c2)cc1`, the inhibition turned out to be 3.18% in assay [1], 3.1% in assay [2] and 2.92% in assay [3].
For `CC[C@H]1CN2CC[C@H]1C[C@H]2[C@H](O)c1ccnc2ccc(OC)cc12` the same measures were -0.16%, 0.87% and 0.32%.
Regarding `CSc1ccc(C[C@@H](C)NC[C@H](O)c2cccc(Cl)c2)cc1`, the inhibition in assay [1] was found to be 2.36%; in assay [2], 1.34%; in assay [3], 2.94%.
For `CCCCNC(c1ccc(Cl)cc1)C(O)c1ccc(Cl)cc1` (configuration not stated) the same measures were 8.3%, 8.45% and 9.91%.
For `Cc1[nH]c2ccccc2c1C1=CCN(CCCCC2(C)C(=O)Nc3cccc(F)c32)CC1` (configuration not stated) the same measures were 0.46%, -0.62% and 0.65%.
With `CN1CC(c2ccc(Cl)c(Cl)c2)OC1=N` (configuration not stated), the inhibition in assay [1] is -0.53%; in assay [2] it was 0.23%; in assay [3] it was -0.89%.
For `COc1ccc(C[C@H]2NC[C@H](O)[C@H]2OC(C)=O)cc1` the same measures were 105%, 103% and 92.1%.
For `COC(=O)c1ccc(CC(C)NCC(O)c2cccc3ccccc23)cc1` (configuration not stated) the same measures were 4.9%, 3.26% and 2.22%.
For `COc1cccc(O)c1CNCC(O)c1cccc(C(F)(F)F)c1` (configuration not stated) the same measures were 0.43%, 0.5% and 0.29%.
For `Cc1cccc2[nH]cc(C3CCN(CC4CCC(NC(=O)/C=C/c5ccc(Cl)c(Cl)c5)CC4)CC3)c12` (configuration not stated), the inhibition came to 0.63% in assay [1], 6.74% in assay [2] and 0.15% in assay [3].
For `CC(=O)Nc1ccc(CN2CCC(N(C)c3cc(NC(=O)c4ccc(F)cc4)ccn3)CC2)cc1` the same measures were 1.04%, 2.13% and 2.53%.
For `CCN1CCC(N2CCC(n3c(C)nc4cc(C(F)(F)F)ccc43)CC2)CC1` the same measures were 3.01%, 3.12% and 4.4%.
`Cc1[nH]c2cc(F)ccc2c1C1=CCN(CCCCC2(C)C(=O)Nc3c(F)cccc32)CC1` (configuration not stated): the inhibition was 3.71% in assay [1], 5.17% in assay [2] and 4.44% in assay [3].
For `COCCNCc1cccc(-c2ccccc2CN(C(=O)Nc2ccccc2)C2CCN(Cc3ccccc3)CC2)c1` the same measures were -0.65%, -2.21% and 4.23%.
For `CCCCCc1cc(O)c2c(c1)OC(C)(C)c1ccncc1-2` the same measures were 0.55%, 0.66% and 3.5%.
For `O=C(C=Cc1ccc(F)c(Br)c1)NC1CCC(CN2CCC(c3c[nH]c4ccccc34)CC2)CC1` (configuration not stated), the inhibition in assay [1] is 0.26% and 5.78%; in assay [2] it was -0.2% and 4.24%; in assay [3] it was -1.48% and 3.84%.
As for `CCCc1ccc2c(c1O)CCC(N(CCC)CCC)C2` (configuration not stated), the inhibition in assay [1] came to 2.32%; in assay [2], 2.51%; in assay [3], 2.48%.
For `O=C(NC1CCC(CN2CCC(c3c[nH]c4ccccc34)CC2)CC1)[C@H]1Cc2ccccc2CN1` (some centres not stated) the same measures were 1.47%, 2.41% and 4.44%.
For `CC[C@H]1CN2CC[C@H]1C[C@H]2[C@H](O)c1cc(-c2ccc(F)cc2)nc2ccc(OC)cc12` the same measures were 0.09%, -0.06% and 1.25%.

A word on the inhibition: it is the change of the read-out against control, counted positive when it falls.
